# Laboratory results as given in PubChem BioAssay.
# Inconclusive results are not listed. Activity calls are given as the source filed them.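 The calls were made as follows, unless noted: active = normalized viability below 100% at a tested concentration; inactive = the rest.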
# Key:
# [1] = viability loss in pontine glioma line – cell-based, SU-DIPG-XXV, MIPE5.0, CellTiter-Glo, qHTS, dose response (AID 1347065; cut-off not given, nearly all actives have AC50 up to about 26 µM;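 also: cells exposed to compound for 48 hours before ATP readout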); details: CellTiter-Glo ATP luminescence
# [2] = SU-DIPG-XXV glioma cell viability, MIPE5.0 library, qHTS (AID 1347068; cut-off not given, nearly all actives have IC50 up to about 30 µM;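 as to IC50: cells exposed to compound for 48 hours before viability readout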)
# [3] = JHH-DIPG-1 glioma cell viability, MIPE5.0 library, CellTiter-Glo luminescence, qHTS (AID 1347067; cut-off not given, nearly all actives have AC50 up to about 26 µM;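 also: cells exposed to compound for 48 hours before readout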); details: JHH-DIPG-1 glioma viability, CellTiter-Glo ATP luminescence
# [4] = sensitizers of A549 cells to miR-34 induction, primary screen, imaging, A549 dox-inducible miR-34, nuclei and caspase counts (AID 1347080;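 active = compounds whose cell count with miR-34 switched on is under 0.7 times the count with it off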); details: A549 miR-34 inducible, Hoechst nuclei count, 48 h
# [5] = modifiers of HSF1 nuclear foci, imaging, Selleck Cancer Library (AID 1347162; in the data active = plate-normalised HSF1 focus index below about 0.46); details: human cells, at 10 µM; SSMD: measured here: HSF1 foci SSMD mean; cell count: measured here: cell number; plate-normalised HSF1 focus index: stronger effect = lower value
# [6] = survival rescue of mitochondrial mutant cells in low glucose, primary screen, MELAS cybrids, Rieske KO mouse fibroblasts, CellTiter-Glo (AID 1508586;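 active = mean z-score across replicates of 1.96 or higher in either the MELAS or the Rieske mutant cell line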;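 also: z relative to plate mean and SD of compound and empty wells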)
# [7] = ovarian cancer cell viability with rucaparib, profiling panel, oncology-focused library, rucaparib conditional (AID 1508598); details: patient-derived ovarian cancer cells, CellTiter-Glo viability, 144 h, stronger effect = lower value
structure (smiles),measurement,setting,value
CN1CCN(CCCNc2ncc(Cl)c(-c3cc4c(C(=O)NC5CC5)cccc4s3)n2)CC1,AC50,[1],23.5 µM (active)
same,outcome,[2],inactive
CN(C)CCCOc1ccc(-c2ccc3ncc4c(c3c2)n(C2CCOCC2)c(=O)n4C)cn1,AC50,[1],5.74 µM (active)
same,outcome,[3],inactive
Cn1ncc2cc(-c3cnc(N)c(Cl)c3N3CCC4(CCNC4=O)CC3)ccc21,AC50,[1],20.9 µM (active)
same,outcome,[3],inactive
CC(C)(O)CNc1nc(Nc2ccnc(C(F)(F)F)c2)nc(-c2cccc(C(F)(F)F)n2)n1,AC50,[1],14.8 µM (active)
same,outcome,[2],inactive
Cc1ccc(-c2ccc(C)cn2)nc1,outcome,[1],inactive
same,outcome,[3],inactive
same,outcome,[2],inactive
CN1CCN(C(=O)c2ccc3cc(CCNc4ncnc5ccc(C#N)cc45)ccc3c2)CC1,AC50,[1],23.5 µM (active)
same,AC50,[3],20.9 µM (active)
O=C(Nc1ccc(OC(F)(F)F)cc1)c1sccc1NCc1ccnc2ccccc12,AC50,[1],16.6 µM (active)
same,AC50,[3],5.9 µM (active)
same,outcome,[2],inactive
same,fold change,"[4]; stronger effect = lower value, cell number ratio, induced over uninduced",0.889 (inactive)
same,fold change,[4]; measured here: relative caspase fold change +Dox/-Dox,1.05
same,cell count,"[4]; measured here: total cells with miR-34 induction, stronger effect = lower value",4270
same,cell count,[4]; measured here: total cells without miR-34 induction,4800
same,SSMD,[5],2.93
same,cell count,[5],7420
same,plate-normalised HSF1 focus index,[5],1.18 (inactive)
same,z-score,"[6]; MELAS cybrid survival, CellTiter-Glo 48 h, stronger effect = higher value",-0.433 (inactive)
same,z-score,"[6]; Rieske KO mouse fibroblast survival, CellTiter-Glo 72 h",0.766
same,viability,"[7]; at 0.000305 µM, OCI-C5x cells, with rucaparib 10 µM, 100% = cells with rucaparib alone",104% (inactive)
same,viability,"[7]; at 0.000305 µM, OCI-C5x cells, without rucaparib",102% (inactive)
same,viability,"[7]; at 0.000305 µM, OCI-P5x cells, with rucaparib 20 µM, 100% = cells with rucaparib alone",79.8% (active)
same,viability,"[7]; at 0.000305 µM, OCI-P5x cells, without rucaparib",88.5% (active)
same,viability,"[7]; at 0.00122 µM, OCI-C5x cells, with rucaparib 10 µM, 100% = cells with rucaparib alone",108% (inactive)
same,viability,"[7]; at 0.00122 µM, OCI-C5x cells, without rucaparib",110% (inactive)
same,viability,"[7]; at 0.00122 µM, OCI-P5x cells, with rucaparib 20 µM, 100% = cells with rucaparib alone",76.7% (active)
same,viability,"[7]; at 0.00122 µM, OCI-P5x cells, without rucaparib",81.1% (active)
same,viability,"[7]; at 0.00488 µM, OCI-C5x cells, with rucaparib 10 µM, 100% = cells with rucaparib alone",98.6% (active)
same,viability,"[7]; at 0.00488 µM, OCI-C5x cells, without rucaparib",105% (inactive)
same,viability,"[7]; at 0.00488 µM, OCI-P5x cells, with rucaparib 20 µM, 100% = cells with rucaparib alone",79.8% (active)
same,viability,"[7]; at 0.00488 µM, OCI-P5x cells, without rucaparib",79.7% (active)
same,viability,"[7]; at 0.0195 µM, OCI-C5x cells, with rucaparib 10 µM, 100% = cells with rucaparib alone",108% (inactive)
same,viability,"[7]; at 0.0195 µM, OCI-C5x cells, without rucaparib",113% (inactive)
same,viability,"[7]; at 0.0195 µM, OCI-P5x cells, with rucaparib 20 µM, 100% = cells with rucaparib alone",81% (active)
same,viability,"[7]; at 0.0195 µM, OCI-P5x cells, without rucaparib",79% (active)
same,viability,"[7]; at 0.0781 µM, OCI-C5x cells, with rucaparib 10 µM, 100% = cells with rucaparib alone",108% (inactive)
same,viability,"[7]; at 0.0781 µM, OCI-C5x cells, without rucaparib",113% (inactive)
same,viability,"[7]; at 0.0781 µM, OCI-P5x cells, with rucaparib 20 µM, 100% = cells with rucaparib alone",111% (inactive)
same,viability,"[7]; at 0.0781 µM, OCI-P5x cells, without rucaparib",108% (inactive)
same,viability,"[7]; at 0.313 µM, OCI-C5x cells, with rucaparib 10 µM, 100% = cells with rucaparib alone",98.2% (active)
same,viability,"[7]; at 0.313 µM, OCI-C5x cells, without rucaparib",110% (inactive)
same,viability,"[7]; at 0.313 µM, OCI-P5x cells, with rucaparib 20 µM, 100% = cells with rucaparib alone",107% (inactive)
same,viability,"[7]; at 0.313 µM, OCI-P5x cells, without rucaparib",110% (inactive)
same,viability,"[7]; at 1.25 µM, OCI-C5x cells, with rucaparib 10 µM, 100% = cells with rucaparib alone",94.5% (active)
same,viability,"[7]; at 1.25 µM, OCI-C5x cells, without rucaparib",107% (inactive)
same,viability,"[7]; at 1.25 µM, OCI-P5x cells, with rucaparib 20 µM, 100% = cells with rucaparib alone",103% (inactive)
same,viability,"[7]; at 1.25 µM, OCI-P5x cells, without rucaparib",112% (inactive)
same,viability,"[7]; at 5 µM, OCI-C5x cells, with rucaparib 10 µM, 100% = cells with rucaparib alone",89.4% (active)
same,viability,"[7]; at 5 µM, OCI-C5x cells, without rucaparib",117% (inactive)
same,viability,"[7]; at 5 µM, OCI-P5x cells, with rucaparib 20 µM, 100% = cells with rucaparib alone",77.3% (active)
same,viability,"[7]; at 5 µM, OCI-P5x cells, without rucaparib",54.8% (active)
O=c1oc2c(C3OCCCO3)c(O)ccc2c2c1CNCC2,outcome,[1],inactive
same,outcome,[3],inactive
same,outcome,[2],inactive
c1ccc(-c2ccc(CNc3nc(-c4ccccn4)nnc3-c3ccccc3)cc2)cc1,AC50,[1],3.32 µM (active)
same,AC50,[3],10.5 µM (active)
same,IC50,[2],2.95 µM (active)
CN1CCN(C(=O)c2ccc(-c3ccc4c(C=O)c(O)ccc4c3)s2)CC1,AC50,[1],16.6 µM (active)
same,outcome,[2],inactive
CCNCc1nc2c(N)nc3ccccc3c2n1CC(C)(C)O,outcome,[1],inactive
same,outcome,[3],inactive
same,outcome,[2],inactive
Cc1cc(Nc2ncnc3ccc(NC4=NC(C)(C)CO4)cc23)ccc1Oc1ccn2ncnc2c1,AC50,[1],14.8 µM (active)
same,outcome,[2],inactive
Cc1nnn(C)c1-c1cnc2c3ccc(C(C)(C)O)cc3n([C@H](c3ccccc3)C3CCOCC3)c2c1,AC50,[1],0.372 µM (active)
same,AC50,[3],8.33 µM (active)
COC(=O)C1C2CC3c4[nH]c5cc(OC)ccc5c4CCN3CC2CC(OC(=O)c2cc(OC)c(OC)c(OC)c2)C1OC (stereo not drawn),AC50,[1],20.9 µM (active)
same,AC50,[3],23.5 µM (active)
same,outcome,[2],inactive
O=C(NCCCNC(=O)c1ccc[nH]c1=O)c1cc(-c2ccccc2)on1,outcome,[1],inactive
same,AC50,[3],14.8 µM (active)
same,outcome,[2],inactive
